The text below walks through data of PubChem BioAssay.

Unmarked numbers belong to inactive results. For some of these results: Results with a measured potency or affinity are listed apart. Activity calls are given as the source filed them. Unless noted, no rule for the calls is given here.

Experiment [1] can be described thus: antimalarial activity against Dd2 strain (AID 2302;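 active = growth inhibition above 50% at the single 2 µM test dose, taken to imply half-maximal potency below 2 µM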;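 also: 0% = DMSO untreated growth and 100% = chloroquine plus artemisinin killed control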). To be noted: P. falciparum Dd2 in RBCs, LDH growth readout, 72 h; at 2 µM; hits give high values.
Experiment [2] can be described thus: human hepatoma cell viability loss – ATP luminescence, cytotoxicity control for P. falciparum antimalarial project, primary screen (AID 2303;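 active = inhibition above 50%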;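 also: 0% = DMSO wells and 100% = digitonin-killed cells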). Conditions: HepG2 viability, 24-48 h, at 10 µM, hits give high values.
Experiment [3] concerns the target L-lactate dehydrogenase (Plasmodium falciparum (isolate CDC / Honduras)) (UniProt Q27743). The experiment in a line: PfLDH activity inhibition – cell lysate, 3D7 strain, counter-screen for P. falciparum growth inhibition project (AID 2304).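 Also: 0% = vehicle and 100% = reference inhibitor.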 Conditions: P. falciparum 3D7 crude extract, LDH APAD/NBT absorbance; at 2 µM; hits give high values.
The nature of experiment [4]: inhibition of 3D7 malaria parasite growth – strain 3D7 (AID 2306).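 Also: 0% = DMSO wells and 100% = chloroquine plus artemisinin control wells.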 Conditions: P. falciparum 3D7 erythrocytic growth, LDH absorbance, 72 h; at 2 µM; hits give high values.
Experiment [5] concerns the target Calcium-dependent protein kinase 1 (Plasmodium falciparum (isolate 3D7)) (UniProt P62344). The experiment in a line: PfCDPK1 kinase inhibitors, biochemical, TCAMS library (AID 1159585; cut-off not given, nearly all actives have IC50 up to about 0.98 µM;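 also: inhibitors leave more ATP so luminescence rises with inhibition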). To be noted: recombinant PfCDPK1, Kinase-Glo ATP depletion luminescence.
Experiment [6] has as its target Plasmodium falciparum protein kinase 6 (PK6, PF3D7_1337100) (UniProt Q8IDW1). Kind of experiment: PfPK6 kinase inhibitors, biochemical, TCAMS library (AID 1159586). To be noted: recombinant PfPK6, Kinase-Glo ATP depletion luminescence.
Experiment [7] concerns the target Protein kinase 7 (PK7), Plasmodium falciparum 3D7 (PF3D7_0213400) (UniProt Q7YTF7). The experiment in a line: inhibition of Plasmodium PK7 catalytic activity – biochemical, TCAMS antimalarial set, Kinase-Glo luminescence (AID 1159587). Conditions: recombinant PfPK7, Kinase-Glo ATP depletion luminescence.
The target in experiment [8] is Calcium-dependent protein kinase 4 (Plasmodium falciparum (isolate 3D7)) (UniProt Q8IBS5). Kind of experiment: PfCDPK4 kinase inhibitors, biochemical, TCAMS library (AID 1159588; cut-off not given, nearly all actives have IC50 up to about 0.91 µM). To be noted: recombinant PfCDPK4, Kinase-Glo ATP depletion luminescence.
Chain of Calcium-dependent protein kinase 4 (Plasmodium falciparum (isolate 3D7)) (Q8IBS5 whole entry, looked up): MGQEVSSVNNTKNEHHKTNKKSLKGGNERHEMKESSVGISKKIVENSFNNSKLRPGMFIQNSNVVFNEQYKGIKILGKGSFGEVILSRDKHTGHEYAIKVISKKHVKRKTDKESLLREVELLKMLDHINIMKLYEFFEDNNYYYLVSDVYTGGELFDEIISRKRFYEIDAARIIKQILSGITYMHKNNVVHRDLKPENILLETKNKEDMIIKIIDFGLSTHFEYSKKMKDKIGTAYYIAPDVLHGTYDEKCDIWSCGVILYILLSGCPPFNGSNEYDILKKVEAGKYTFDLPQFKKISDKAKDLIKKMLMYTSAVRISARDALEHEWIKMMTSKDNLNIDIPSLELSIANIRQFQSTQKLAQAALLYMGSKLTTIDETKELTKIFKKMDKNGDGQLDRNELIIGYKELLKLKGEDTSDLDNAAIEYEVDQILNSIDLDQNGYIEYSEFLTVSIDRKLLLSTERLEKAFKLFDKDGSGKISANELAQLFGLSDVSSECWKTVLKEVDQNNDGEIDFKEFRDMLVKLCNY

Chain of L-lactate dehydrogenase (Plasmodium falciparum (isolate CDC / Honduras)) (Q27743 whole entry, looked up): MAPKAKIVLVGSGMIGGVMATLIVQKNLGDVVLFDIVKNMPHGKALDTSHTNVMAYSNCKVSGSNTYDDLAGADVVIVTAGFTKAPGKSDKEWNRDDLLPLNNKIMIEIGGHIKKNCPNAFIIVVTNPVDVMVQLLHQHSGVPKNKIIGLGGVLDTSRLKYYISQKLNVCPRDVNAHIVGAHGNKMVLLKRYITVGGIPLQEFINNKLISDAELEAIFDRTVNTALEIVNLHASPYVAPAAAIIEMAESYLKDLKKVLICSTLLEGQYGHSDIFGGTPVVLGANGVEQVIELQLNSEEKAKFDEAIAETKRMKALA
Chain of Protein kinase 7 (PK7), Plasmodium falciparum 3D7 (PF3D7_0213400) (Q7YTF7 1-343): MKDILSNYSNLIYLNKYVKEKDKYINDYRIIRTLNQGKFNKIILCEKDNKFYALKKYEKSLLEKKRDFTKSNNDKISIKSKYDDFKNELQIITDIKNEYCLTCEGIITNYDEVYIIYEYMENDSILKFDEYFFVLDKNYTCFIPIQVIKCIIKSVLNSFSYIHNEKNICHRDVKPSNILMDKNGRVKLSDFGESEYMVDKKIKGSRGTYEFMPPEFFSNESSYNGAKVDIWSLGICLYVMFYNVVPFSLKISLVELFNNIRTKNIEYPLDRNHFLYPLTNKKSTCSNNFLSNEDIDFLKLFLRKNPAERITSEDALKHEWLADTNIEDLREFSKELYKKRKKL
Chain of Plasmodium falciparum protein kinase 6 (PK6, PF3D7_1337100) (Q8IDW1 1-305): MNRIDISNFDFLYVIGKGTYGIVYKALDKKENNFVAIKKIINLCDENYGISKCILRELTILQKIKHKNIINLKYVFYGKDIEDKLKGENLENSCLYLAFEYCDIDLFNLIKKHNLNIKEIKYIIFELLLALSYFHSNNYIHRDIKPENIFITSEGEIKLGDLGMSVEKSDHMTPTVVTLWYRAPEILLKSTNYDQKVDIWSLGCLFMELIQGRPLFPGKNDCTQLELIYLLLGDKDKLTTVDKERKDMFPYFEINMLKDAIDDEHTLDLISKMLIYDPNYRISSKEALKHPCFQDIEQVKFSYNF
Chain of Calcium-dependent protein kinase 1 (Plasmodium falciparum (isolate 3D7)) (P62344 whole entry, looked up): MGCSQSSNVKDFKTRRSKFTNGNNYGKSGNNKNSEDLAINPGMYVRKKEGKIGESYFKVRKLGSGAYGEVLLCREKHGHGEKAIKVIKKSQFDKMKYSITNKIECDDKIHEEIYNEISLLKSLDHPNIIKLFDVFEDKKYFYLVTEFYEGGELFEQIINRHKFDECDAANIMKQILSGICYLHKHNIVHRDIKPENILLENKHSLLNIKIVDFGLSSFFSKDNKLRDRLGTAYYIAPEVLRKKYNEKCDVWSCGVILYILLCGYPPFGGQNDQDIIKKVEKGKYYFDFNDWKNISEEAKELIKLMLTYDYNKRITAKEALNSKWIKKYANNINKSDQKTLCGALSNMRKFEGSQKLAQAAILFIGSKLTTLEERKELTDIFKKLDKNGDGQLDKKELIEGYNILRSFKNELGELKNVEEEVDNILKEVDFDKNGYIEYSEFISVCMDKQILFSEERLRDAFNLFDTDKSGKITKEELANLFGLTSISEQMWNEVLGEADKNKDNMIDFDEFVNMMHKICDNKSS

`COc1ccc(NC(=O)c2cn(-c3ccc(C(C)(C)C)cc3)nc2C)cc1N1CCN(C)CC1`: the growth inhibition was 71% (active) in experiment [1] and 96% (active) in experiment [4]. Also, the inhibition is 33% in experiment [2] and 0% in experiment [3]. Also, the result in experiment [5], in experiment [6], in experiment [7] and in experiment [8] was inactive.

Take `Clc1cc(Cl)c2cc(CNCCCNc3ccc4ccccc4n3)[nH]c2c1`: the growth inhibition in experiment [1] is 54% (active); in experiment [4] it was 99% (active). For the same compound, the figures for the inhibition in experiment [2] and in experiment [3] were 98% (active) and 3%, respectively. The result in experiment [5], in experiment [6], in experiment [7] and in experiment [8] was inactive.

With `COc1ccc(CCNC(=O)c2cc3c(=O)n4cccc(C)c4nc3n(C)c2=N)cc1`, the growth inhibition in experiment [1] and in experiment [4] was 99% (active) each time. Moreover, the inhibition is 22% in experiment [2] and 4% in experiment [3]. The result in experiment [5], in experiment [6], in experiment [7] and in experiment [8] was inactive.

In the case of `COc1ccccc1-c1nc2nc(N)nc(N)c2nc1-c1ccccc1OC`, the growth inhibition was 1% in experiment [1] and 84% (active) in experiment [4]. In addition, the inhibition in experiment [2] is 27%; in experiment [3], 1%. Also, the outcome in experiment [5], in experiment [6], in experiment [7] and in experiment [8] was inactive.

Regarding `Cc1ccc(Oc2cnn(C)c(=O)c2Nc2cccc(C(=O)NCCc3ccccn3)c2)c(C)c1`, the growth inhibition in experiment [1] and in experiment [4] was 94% (active) in each case. The results for the inhibition in experiment [2] and in experiment [3] were 0% and -4%, respectively. The result in experiment [5], in experiment [6], in experiment [7] and in experiment [8] was inactive.

Regarding `Fc1ccc(-c2csc3ncnc(Cl)c23)cc1`, the growth inhibition in experiment [1] was 95% (active); in experiment [4] it was 94% (active). Further, the inhibition in experiment [2] is 3%; in experiment [3] it was -1%. For the same compound, the outcome in experiment [5], in experiment [6], in experiment [7] and in experiment [8] was inactive.

As to `Fc1c(CNCC2CCN(CC3CCCCC3)CC2)cccc1C(F)(F)F`, the growth inhibition in experiment [1] is 7%; in experiment [4], 93% (active). The inhibition in experiment [2] was 35%; in experiment [3] it was 3%. The result in experiment [5], in experiment [6], in experiment [7] and in experiment [8] was inactive.

For the compound `CC[C@H]1CN(C/C=C/c2ccc(OC)cc2)CC[C@H]1CCCc1ccnc2ccc(O)cc12`, the growth inhibition is 72% (active) in experiment [1] and 99% (active) in experiment [4]. For the same compound, the inhibition is 24% in experiment [2] and 1% in experiment [3]. The result in experiment [5], in experiment [6], in experiment [7] and in experiment [8] was inactive.

Turning to `CCCOc1ccc2ccccc2c1CNCCCCCCNCc1c(OCCC)ccc2ccccc12`, the growth inhibition is 90% (active) in experiment [1] and 94% (active) in experiment [4]. In addition, the inhibition in experiment [2] was 100% (active); in experiment [3], 0%. For the same compound, the result in experiment [5], in experiment [6], in experiment [7] and in experiment [8] was inactive.

As to `CN(C)Cc1ccc(CN2CCN(CCOc3ccc(-c4ccc(Cl)cc4)cc3)CC2)o1`, the growth inhibition in experiment [1] was 21%; in experiment [4] it was 90% (active). The figures for the inhibition in experiment [2] and in experiment [3] were 75% (active) and -1%, respectively. Further, the outcome in experiment [5], in experiment [6], in experiment [7] and in experiment [8] was inactive.

Consider `COc1ccc(OCCCON2C(N)=NC(N)=NC2(C)C)cc1`, for which the results for the growth inhibition in experiment [1] and in experiment [4] were 94% (active) and 97% (active), respectively. Also, the inhibition in experiment [2] was 55% (active); in experiment [3], -3%. Moreover, the result in experiment [5], in experiment [6], in experiment [7] and in experiment [8] was inactive.

Regarding `CC(C)c1ccc(NC(=O)NC2CCN(CCCCCNC(=O)/C=C/c3ccc(Cl)c(Cl)c3)CC2)cc1`, the growth inhibition was 19% in experiment [1] and 100% (active) in experiment [4]. Moreover, the inhibition is -5% in experiment [2] and -2% in experiment [3]. Besides, the result in experiment [5], in experiment [6], in experiment [7] and in experiment [8] was inactive.

With `CC(C)Sc1nncc(-c2cnnc(SC(C)C)n2)n1`, the values for the growth inhibition in experiment [1] and in experiment [4] were 100% (active) and 101% (active), respectively. Further, the figures for the inhibition in experiment [2] and in experiment [3] were -1% and 2%, respectively. In addition, the result in experiment [5], in experiment [6], in experiment [7] and in experiment [8] was inactive.

Consider `Cc1ccccc1OCC(O)CN1CCC(C2CCN(CC(O)COc3ccccc3C)CC2)CC1` (stereo not given), for which the growth inhibition in experiment [1] was 51% (active); in experiment [4], 100% (active). Besides, the inhibition in experiment [2] was 12%; in experiment [3], -4%. Also, the result in experiment [5], in experiment [6], in experiment [7] and in experiment [8] was inactive.

Take `CC(C)CCN1CCCN(Cc2ccc(C(=O)Nc3ccc(Cl)cc3)cc2)CC1`: the values for the growth inhibition in experiment [1] and in experiment [4] were 15% and 94% (active), respectively. Further, the inhibition in experiment [2] was 46%; in experiment [3] it was 4%. The result in experiment [5], in experiment [6], in experiment [7] and in experiment [8] was inactive.

Take `Cn1c(NC(=O)C2CCC(CNC(=O)c3ccc(O)c(-c4ccc(Cl)c(Cl)c4)c3)CC2)nc2ccccc21` (stereo not given): the growth inhibition in experiment [1] is 100% (active); in experiment [4], 99% (active). Besides, the inhibition was 40% in experiment [2] and 1% in experiment [3]. The result in experiment [5], in experiment [6], in experiment [7] and in experiment [8] was inactive.

For the compound `CC1(C)CCC(C)(C)c2c1ccc(C1CCN(CCCCNC(=O)c3ccc(-c4ccc(Cl)cc4)cc3)CC1)c2O`, the growth inhibition in experiment [1] is 72% (active); in experiment [4], 102% (active). Besides, the inhibition is 100% (active) in experiment [2] and -2% in experiment [3]. Also, the result in experiment [5], in experiment [6], in experiment [7] and in experiment [8] was inactive.

Consider `Cc1ccc(-n2c(=O)c3c(n4c(SC(C)C)nnc24)-c2ccccc2CC32CCCCC2)cc1`, for which the growth inhibition in experiment [1] is 88% (active); in experiment [4] it was 95% (active). The inhibition is 8% in experiment [2] and 0% in experiment [3]. Besides, the outcome in experiment [5], in experiment [6], in experiment [7] and in experiment [8] was inactive.

With `CCOc1cc(C(=O)NCCN(CC)c2cccc(C)c2)ccc1-c1nc2ccc(Cl)cc2[nH]1`, the growth inhibition in experiment [1] was 80% (active); in experiment [4], 102% (active). Also, the inhibition in experiment [2] is -1%; in experiment [3] it was 0%. Moreover, the outcome in experiment [5], in experiment [6], in experiment [7] and in experiment [8] was inactive.

As for `COC(=O)c1sc(-c2ccc(Cl)cc2)cc1N(CCCN1CCC(N2CCCCC2)CC1)S(=O)(=O)c1ccc(C)cc1`, the growth inhibition in experiment [1] is 86% (active); in experiment [4] it was 103% (active). The inhibition in experiment [2] was 25%; in experiment [3], -2%. For the same compound, the result in experiment [5], in experiment [6], in experiment [7] and in experiment [8] was inactive.
